Source: PubChem BioAssay (NCI)
Several values for one entry are separate records, joined by “and”; a condition that tells them apart may be missing. Equal values may be shown once. Compounds without any hit were thinned out: in the full panel of roughly 79,000, 15% have a hit. Activity calls are given as the source filed them. No stated cut-off is given here; in the data, active means growth inhibition above about 70%; inactive means the rest.

Assays:
[1] = NCI Yeast Anticancer Drug Screen. Data for the rad50 strain (AID 155);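 further: 0% = growth of vehicle-only cultures of the same strain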; conditions: S. cerevisiae rad50 strain growth inhibition; at 50.0 µM; stronger effect = higher value
Summary of the method: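 Relative growth inhibition (compound vs vehicle) was measured in yeast with a defined repair-gene alteration.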

[2] = NCI Yeast Anticancer Drug Screen. Data for the mec2-1 strain (AID 157); conditions: S. cerevisiae mec2-1 strain, at 50.0 µM, stronger effect = higher value
Summary of the method: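 Strain: mec2-1 (DNA repair/cell cycle alteration). Compound exposure, then growth measured; inhibition expressed relative to vehicle.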

[3] = NCI Yeast Anticancer Drug Screen. Data for the sgs1 mgt1 strain (AID 161);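 further: 0% = growth of cultures given vehicle only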; conditions: S. cerevisiae sgs1 mgt1 strain, at 50.0 µM, stronger effect = higher value
Summary of the method: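 Genetically altered yeast, compound exposure, growth inhibition relative to vehicle.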

[4] = NCI Yeast Anticancer Drug Screen. Data for the cln2 rad14 strain (AID 165);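 further: 0% = growth equal to vehicle treated cultures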; conditions: S. cerevisiae cln2 rad14 strain, at 50.0 µM, stronger effect = higher value
Summary of the method: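 Compounds are applied to the cln2 rad14 yeast strain, and growth is then compared with that of vehicle-treated cultures to give inhibition.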

[5] = NCI Yeast Anticancer Drug Screen. Data for the bub3 strain (AID 167); conditions: S. cerevisiae bub3 mutant strain, at 50.0 µM, stronger effect = higher value
Summary of the method: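 Screening used yeast with an engineered genetic alteration affecting cell cycle control. Compound-exposed cultures were compared with vehicle cultures, and reduced growth was taken as inhibition.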

[6] = NCI Yeast Anticancer Drug Screen. Data for the mlh1 rad18 strain (AID 175); conditions: S. cerevisiae mlh1 rad18 strain growth inhibition; at 50.0 µM; stronger effect = higher value
Summary of the method: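 Read-out is yeast growth inhibition, calculated against vehicle-only controls. The compound was applied to a strain engineered with DNA damage repair alterations.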

Measured: growth inhibition

Cc1csc2n/c(=N/[N+](=O)[O-])sn12
inactive: [1] 51.5% | [2] 26.9% | [3] 46.8% | [4] -12.5% | [5] 50.4% | [6] 44.1%

NC(N)=NCCN=C(N)N
inactive: [1] -2.7% | [2] -30.1% | [3] -29.6% | [4] -24.1% | [5] -53.2% | [6] -9.15%

CC[N+]1(CC)CC[N+](CC)(CC)CC1
inactive: [1] 22.9% | [2] -49% | [3] 25.8% | [4] -9.05% | [5] -0.9% | [6] 16.4%

N#CCCNCCC#N
inactive: [1] 3.95% and 11.8% and 12.2% | [2] 4.4% and -11.6% and 3.15% | [3] -6.05% and 9.35% and -2.9% | [4] -41.6% and 25.7% and 16.1% | [5] -4.95% and 8.65% and 1.45% | [6] 6.15% and 13.7% and 14.7%

O=C(COc1ccc(Cl)c(Cl)c1)Nc1cccc(S(=O)(=O)F)c1
inactive: [1] 29.4% | [2] 10.4% | [3] -2.45% | [4] -10.8% | [5] 13.1% | [6] 19.4%

COc1ccc2c(c1O)[C@@]13C=C(O)C(=O)C=C1[C@@H](C2)N(C)CC3
inactive: [1] 40% | [2] 4.6% | [3] 11.6% | [4] 23.6% | [5] -2.6% | [6] -47.9%

CCN(CC)P1(=O)OP(=O)(N(CC)CC)OP(=O)(N(CC)CC)O1 (centres undefined)
inactive: [1] -0.5% | [2] 7% | [3] 11.8% | [4] 14.3% | [5] -9.7% | [6] -11.6%

O=C(Oc1ccc(S(=O)(=O)F)cc1Cl)c1ccccc1Cl
active: [1] 99.4% | [2] 99.6% | [3] 99.5% | [4] 99.3% | [5] 99.4% | [6] 99.4%

O=P1(c2ccccc2)NC2CCCCC2N1 (centres undefined)
inactive: [1] 24.2% | [2] -8.05% | [3] -5.3% | [4] -87% | [5] -0.9% | [6] 2.95%

CCN1C(=O)C(=Cc2ccc(-c3ccccc3)cc2)C(=O)N(CC)C1=S
inactive: [1] 32.4% | [2] -5.5% | [3] 23.1% | [4] 16.9% | [5] 15.4% | [6] 20.4%

CN(C)CCNC(=O)c1c([N+](=O)[O-])ccc(N(CCCl)CCCl)c1[N+](=O)[O-]
inactive: [1] 12.7% | [2] -11.4% | [3] -9.9% | [4] -27.7% | [5] 13.2% | [6] -2.65%

[N-]=[N+]=NC1C2CC3CC(C2)CC1C3 (centres undefined)
inactive: [1] -15.7% | [2] 8.3% | [3] -7.2% | [4] -6.6% | [5] -10.7% | [6] -24.8%

ClCc1ccc2ccccc2n1
inactive: [1] 19.1% and 11.7% | [2] -8.8% and -0.5% | [3] -3.8% and 8.5% | [4] 7.55% and 3.35% | [5] -17.6% and -7.65% | [6] 9.75% and 4.55%

O=C(O)c1cc(C(=O)O)cc(S(=O)(=O)F)c1
inactive: [1] 13.5% | [2] 3.75% | [3] 19.6% | [4] 10.6% | [5] -4.05% | [6] 7.5%

O=P(O)(O)C(O)c1ccncc1 (centres undefined)
inactive: [1] -28% | [2] -14.9% | [3] -15.8% | [4] -23.1% | [5] -22.6% | [6] -21.9%

O=[N+]([O-])c1ccc(O)c(CBr)c1
inactive: [1] 35.5% | [2] -5.15% | [3] 7.55% | [4] 18.6% | [5] 13.9% | [6] 4.95%

c1ccc2c(c1)oc1ccccc12
inactive: [1] 2.05% | [2] 11.3% | [3] 7.2% | [4] -64.5% | [5] 4% | [6] -4.1%

N#C[S-].N#C[S-].[Au+3].[Au+3].[CH3-].[CH3-].[CH3-].[CH3-]
inactive: [1] 51.4% | [2] 11% | [3] 61.5% | [4] 33.4% | [5] 12.5% | [6] 53.5%

N[C@H](Cc1ccc2oc3cc(=O)c4ccccc4c-3nc2c1)C(=O)O
inactive: [1] 20.8% | [2] 33.4% | [3] 24.7% | [4] 15.1% | [5] 35.5% | [6] 39.2%

C=COC(=O)NC(C(=O)O)C(C)CC (centres undefined)
inactive: [1] 43.1% | [2] 18.6% | [3] 44.4% | [4] 24.9% | [5] -5.35% | [6] 34.9%

CCOC(CP(=O)(OCC)OCC)OCC
inactive: [1] -13.2% and 8.45% | [2] -26.2% and -14.3% | [3] -16.2% and 4.65% | [4] 16.2% and 15.7% | [5] 3.65% and 6.5% | [6] -25.4% and 14.4%

Nc1cc(N)c([N+](=O)[O-])cc1[N+](=O)[O-]
inactive: [1] 20.8% | [2] 2.8% | [3] 14.1% | [4] 5.75% | [5] 9.8% | [6] 11.3%

COP(=O)(CC(=O)CCCCC1OCCO1)OC
inactive: [1] 2.25% | [2] 0% | [3] 1.3% | [4] -22.8% | [5] -5.3% | [6] -4.85%

Cn1nc(-c2ccc(S(=O)(=O)F)cc2)s/c1=N/NC(=O)c1ccccc1
inactive: [1] 4% | [2] 2% | [3] 19.8% | [4] 23.4% | [5] 18.6% | [6] 3.65%

COC(=O)C1(C(=O)OC)ON1C(C)(C)C (centres undefined)
inactive: [1] -48.5% | [2] -17.6% | [3] -17.6% | [4] -57.8% | [5] -5% | [6] -11.6%

CP(O)(=S)C1CCCCC1 (centres undefined) (tested in a mixture with another compound)
inactive: [1] 26.8% | [2] 1.1% | [3] -4.85% | [4] 5.3% | [5] 18.7% | [6] 13.8%

Clc1ccc(N=P(c2ccccc2)(c2ccccc2)c2ccccc2)cc1.[Cl][Co][Cl]
inactive: [1] 49% | [2] 11.1% | [3] 44.5% | [4] 18.1% | [5] 22.1% | [6] 14.6%

C[C@H]1CC(=O)C[C@@H]2CC[C@@H]3[C@H](CC[C@]4(C)C(OC(=O)c5cccc6c(=O)c7ccccc7[nH]c56)CC[C@@H]34)[C@]21C (some centres undefined)
inactive: [1] 42.4% | [2] 22% | [3] 45.6% | [4] 41.9% | [5] 5.2% | [6] 40.9%

O=C=Nc1ccccc1Cl
inactive: [1] 12.5% | [2] 3.1% | [3] -1.15% | [4] 5.45% | [5] 4.2% | [6] 5.15%

Cc1ccc(NC(=O)C(Cl)(Cl)Cl)cc1Cl
inactive: [1] 1.8% | [2] 20.6% | [3] 16.4% | [4] -5.2% | [5] 25.2% | [6] 14.8%

CCCCCCCCOC(=O)c1ccccc1C(=O)OCCCCCCCC
inactive: [1] -0.95% | [2] -3.35% | [3] 18.6% | [4] 9.25% | [5] -3.95% | [6] -5.5%

O=c1c(O)c(-c2ccccc2)oc2ccccc12.[Zn+2]
inactive: [1] -6.95% | [2] 7.25% | [3] 20.2% | [4] -41% | [5] 24.9% | [6] 27.6%

[Se]=P(N1CCCCC1)(N1CCCCC1)N1CCCCC1
inactive: [1] 21.6% | [2] 2.75% | [3] 6.4% | [4] 6.55% | [5] 11.4% | [6] 10.2%

C[N+](C)=c1nc(N2CCc3ccccc3C2)ss1
inactive: [1] 27% | [2] 37% | [3] 26.4% | [4] -19.4% | [5] 12.1% | [6] 47.7%

O=P(Cc1ccccc1)(Oc1ccccc1)Oc1ccccc1
active: [1] 89.8% | [3] 82.2% | [6] 74.8%
inactive: [2] 56.5% | [4] 24.8% | [5] 40.1%

CCOS(=O)(=O)OCC
inactive: [1] 1.2% | [2] -12.1% | [3] 4.25% | [4] -0.45% | [5] -10.8% | [6] 14.2%

N.N.N.O=N[O-].O=N[O-].O=N[O-].[Co+3]
inactive: [1] -2.05% | [2] 9.65% | [3] -6.25% | [4] 18.6% | [5] 6.5% | [6] -10.4%

C[N+](C)(C)CCNP(=O)(Oc1ccccc1)c1ccccc1 (centres undefined)
inactive: [1] 4.15% | [2] 5.55% | [3] -22.5% | [4] 1.35% | [5] -1.55% | [6] 21.6%

CC([NH-])C[NH-].[NH2-].[NH2-].[Pt+4] (centres undefined)
inactive: [1] 17.1% | [2] -5.65% | [3] -10.3% | [4] -6.25% | [5] 5.8% | [6] -12.3%
